Screen size: about 330,000 compounds; about 670 (0.2%) were called active. This excerpt belongs to a sample that is enriched for actives. A number with no mark means an inactive call.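 Rule for the calls: active = activity change below a set negative limit, meaning inhibition stronger than a set level (cut at about -70% in these data); inconclusive = activity change between two set negative limits; inactive = the rest.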
What follows are compounds tested against Thyrotropin receptor (Homo sapiens) (UniProt P16473) (assay: Antagonists of the Thyroid Stimulating Hormone Receptor: HTS campaign). Conditions: TSHR-expressing cells, TSH-stimulated cAMP HTRF, 2 h; at 11.5 µM; active compounds read low.
Description: The thyroid-stimulating hormone receptor (TSHR) is a member of the 7 trans-membrane-spanning receptor (7TMR) family of cell surface receptors. TSHR-mediated hyperthyroidism is important in thyroid pathology. The development of small molecule antagonists of TSHR may lead to therapeutic approaches for TSHR-mediated hyperthyroidism caused by constitutively activating mutations or stimulating auto-antibodies associated with Graves' disease. Graves' disease is the leading cause of hyperthyroidism and is caused by autoantibodies that stimulate TSHR (TsAbs) causing thyroid growth and unregulated overproduction of thyroid hormones and existing treatments have liabilities (agranulocytosis). In addition, TSHRs are known to be expressed in multiple extrathyroidal tissues including bone, brain, kidney, testis, fat and cells of the immune system but the role of the TSHR in these tissues is not clear. Therefore, TSHR antagonists/inverse agonists could be used as probes of extrathyroidal TSHR function. Finally, TSHR inverse agonists, which are a subclass of antagonists that inhibit agonist-independent (or basal or constitutive) TSHR signaling, could be used to inhibit TSH-independent signaling in patients with recurrent or metastatic thyroid cancer who are receiving thyroid hormone to suppress TSH. In collaboration between scientist from the NCGC and the NIDDK, a miniaturized HTRF high-throughput screen was developed. It's a cell based assay, where an anti cAMP antibody contains a fluorescent cryptate tag (excitation 337 nm; emission 620 nm) and the acceptor is cAMP-d2 (excitation 620 nm; emission 665 nm). When antibody and cAMP-d2 interact and are excited by a 337 nm light, a FRET occurs resulting in emission at 665 nm. The assay is competition between cAMP-d2 and cAMP (from the cell lysate). The homogeneous protocol allows for one step dispense after stimulation that is automation friendly. NIH Chemical Genomics Center [NCGC] NIH Molecular Libraries Probe Centers Network [MLPCN] MLPCN Grant: MH090855-01 Assay Submitter (PI): Marvin Gerhengorn
1. 3ul of 200 TSHR freshly harvested cells/well are dispensed into a 1536 TC-treated white solid bottom plate. 2. Through pintool addition, 23nl of compounds and control in 100% DMSO are added to the plate. 3. Then 1ul of EC80 TSH (4nM final) is added to the plate. 4. Assay is incubated at 37 deg C for 2 hours. 5. 2ul of cAMP antibody diluted 1:20 in lysis buffer is added. 6. Immediately following, 2ul of d2 diluted 1:20 in HBSS is added seperately. 7. The assay is incubated for 30 minutes at ambient room temperature. 8. The result is obtained by using a ViewLux read-out with HTRF settings.
% is set by controls: 0 for no effect and ±100 for the full control effect.

Sequence of Thyrotropin receptor (Homo sapiens) (P16473 whole entry, looked up): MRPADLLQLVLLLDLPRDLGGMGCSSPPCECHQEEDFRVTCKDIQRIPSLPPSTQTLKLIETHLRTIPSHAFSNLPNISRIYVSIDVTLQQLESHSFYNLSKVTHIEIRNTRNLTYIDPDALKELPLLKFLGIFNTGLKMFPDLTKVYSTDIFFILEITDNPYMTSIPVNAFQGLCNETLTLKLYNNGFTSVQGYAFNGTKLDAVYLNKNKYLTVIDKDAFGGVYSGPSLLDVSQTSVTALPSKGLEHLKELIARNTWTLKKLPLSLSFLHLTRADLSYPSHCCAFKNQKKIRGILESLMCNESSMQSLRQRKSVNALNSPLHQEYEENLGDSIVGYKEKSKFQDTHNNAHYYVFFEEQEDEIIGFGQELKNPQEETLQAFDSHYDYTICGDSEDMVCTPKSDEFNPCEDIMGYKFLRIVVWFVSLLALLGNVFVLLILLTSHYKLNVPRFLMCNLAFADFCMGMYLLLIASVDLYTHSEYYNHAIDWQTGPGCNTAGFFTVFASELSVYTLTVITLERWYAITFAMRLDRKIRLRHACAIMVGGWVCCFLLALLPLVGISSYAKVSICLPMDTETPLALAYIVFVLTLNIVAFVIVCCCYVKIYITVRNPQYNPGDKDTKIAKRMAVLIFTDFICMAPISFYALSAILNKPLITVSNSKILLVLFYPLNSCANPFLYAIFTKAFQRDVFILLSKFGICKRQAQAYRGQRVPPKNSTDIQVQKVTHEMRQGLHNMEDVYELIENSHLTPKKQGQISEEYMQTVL

SMILES	activity change, negative = inhibition
CC(=O)/C(C)=N/O	17.4%
CCNC(=O)N1CCN(S(=O)(=O)c2ccc3c(c2)OCCCO3)CC1	13%
Nc1ncnc2c1c(I)cn2[C@@H]1C[C@H](N)[C@@H](O)[C@H]1O	-18%
CC(NC(=O)c1cc(=O)[nH]c2ccccc12)c1ccc(F)cc1F (centres undefined)	-93% (active)
COc1cccc(CCNC(=O)COc2cccc3c2OC(C)(C)C3)c1	-10.3%
CCN(CC(=O)Nc1ccccc1C(F)(F)F)C(=O)CSCc1c(C)noc1C	4.59%
Cn1c2cc(B(O)O)sc2c2cnn(Cc3ccccc3F)c(=O)c21	-27.6%
Cc1ccc(S(=O)(=O)NCCCn2ccnc2)cc1C(=O)NC(C)C	-0.615%
O=C(Nc1ccccc1Cl)/C(Cl)=C(\Cl)S(=O)c1ccccc1 (centres undefined)	-71.3% (active)
Cc1cccc(C(=O)NNC(=O)CSc2nnc(C(C)C)n2C)c1	2.38%
COc1ccc(CC(=O)N/N=C/c2cc([N+](=O)[O-])cc(Br)c2O)cc1	1.63%
CCCCC(C(=O)NC(C)(C)C)N(Cc1ccccc1)C(=O)c1snc(C(N)=O)c1N (centres undefined)	-2.07%
C=CC1(C)CC(=O)C2(O)C(C)(O1)C(OC(C)=O)C(O)C1C(C)(C)CCC(O)C12C (centres undefined)	107%
CS(=O)(=O)N(CC(=O)Nc1ccc(Cl)c(Cl)c1)C1CCCCC1	15.8%
Cc1cc(C)n2nc(C(=O)N(C)C(c3ccccc3)c3ccccc3)nc2n1	0.111%
COc1ccc(CCNC2=CC(=O)CC(C)(C)C2)cc1	-4.33%
Cn1nccc1C(=O)NC1CCCc2c1cnn2-c1ccc(F)cc1F (centres undefined)	-37.7%
CCOc1ccc(N(CC(=O)NC2CCCCCC2)S(=O)(=O)c2c(C)[nH]c(=O)[nH]c2=O)cc1	-10.6%
Nc1ccc(Nc2cc(O)c3ncccc3c2)cc1	-16%
O=C(CSc1ncn[nH]1)Nc1nc(-c2cccc([N+](=O)[O-])c2)cs1	7.62%
CC(C)Cc1nn2c(=O)cc(O)nc2s1	2.07%
CCC1SC2=NCCN2C1(O)c1ccc(Cl)cc1 (centres undefined)	6.43%
Cc1c(NC(=O)Nc2ccccc2Cl)sc(=S)n1C	46.2%

SMILES	activity change, negative = inhibition
CCOC(=O)C1(Cc2ccccc2C)CCCN(C(=O)c2ccc(COC)o2)C1 (centres undefined)	26.3%
CCCCn1c(N)c(N(CCOC)C(=O)COc2c(C)cccc2C)c(=O)[nH]c1=O	-0.316%
CC(=O)N=c1ncn(CC(COC(C)=O)OC(C)=O)c2nc[nH]c12 (centres undefined)	-10.8%
CNC(=S)N1CCC(NC(=O)C(Cc2ccc(F)cc2)NC(C)=O)CC1 (centres undefined)	-6.46%
Cc1ccc(S(=O)(=O)n2cnc3ccccc32)c(C)c1	2.16%
O=C(NCc1ccccc1Cl)C1CCCO1 (centres undefined)	-3.41%
CCOCCCNC(=O)C(NC(=O)c1ccc(=O)[nH]c1)c1ccc(C)cc1 (centres undefined)	-1.24%
O=P(O)(CN1CCCCCC1)C1Cc2ccccc2C1	34.6%
COCCCn1c(Cc2csc(Nc3cccc(Cl)c3)n2)nnc1SCC(=O)OC1CCCCC1	-4.53%
Cc1occc1-c1nnc(SCC(=O)NC2CCCCC2)o1	-3.93%
CN(C(=O)C1CCN(c2ncnc3c2nc2n3CCCCC2)CC1)C1CCCCC1	1.35%
COCCn1c(Cc2cccn2C)nnc1SCC(=O)Nc1nccs1	4.54%
CCOCCCNC(=O)C(NC(=O)c1ccccc1O)c1ccccc1 (centres undefined)	1.46%
CC(NC(=O)Cn1cc(C(F)(F)F)cc(Cl)c1=O)c1ccccc1 (centres undefined)	7.91%
CC(C)(O)C#Cc1ccc(C(=O)N2CCC(C(N)=O)(N3CCCCC3)CC2)cc1	2.47%
CC/C(=N/Nc1ccccc1)c1cnnc(SC)n1	-5.85%
CC(=O)N1c2ccc(S(=O)(=O)NCCC(=O)N(C)C3CCCCC3)cc2CC1C (centres undefined)	4.56%
COC(=O)c1cc(=O)n(-c2c(Cl)cc(C(F)(F)F)cc2Cl)[nH]1	-90% (active)
COc1ccccc1C(=O)NCCC(=O)N(C)Cc1cccnc1	9.57%
CCN(CC)C(=O)CSc1nnc(-c2ccc(S(=O)(=O)NCc3ccccc3Cl)cc2)o1	-13.6%
O=C1CCC(C(=O)N2CCCCO2)CN1Cc1cccc(C(F)(F)F)c1 (centres undefined)	15.4%
CCCCCCCCc1c(O)nc(-n2[nH]c(C)c(CCO)c2=O)[nH]c1=O	7.75%
Cc1cc(=O)oc2c(C)c(OC(C)C(=O)NC3CCN(Cc4ccccc4)CC3)ccc12 (centres undefined)	-2.61%

SMILES	activity change, negative = inhibition
O=[N+]([O-])c1cc(Br)c(O)c(/C=N/Nc2nc3ccccc3s2)c1	-87.3% (active)
NC(=O)C1(N2CCCCC2)CCN(C(=S)Nc2ccc(Cl)cc2)CC1	25.4%
COc1cc(OC)cc(C(=O)NNC(=O)CNC(=O)c2ccc(Br)o2)c1	-4.32%
CCNC(=O)NC(=O)C(C)OC(=O)C1CCN(S(=O)(=O)c2ccccc2F)CC1 (centres undefined)	15.3%
O=c1ccc(-c2ccc(S(=O)(=O)Nc3ccccc3)o2)n[nH]1	14.7%
CC1(C)CC(CCC(=O)Nc2ccccc2Cl)C(=O)O1 (centres undefined)	13.5%
Cc1cc(CNC(=O)c2cccc([N+](=O)[O-])c2)c2ccccc2n1	-9.8%
Cc1ccc(C)c(N(CC(=O)NCc2ccco2)C(=O)CCC(=O)Nc2ccccn2)c1	0.465%
COc1ccc(/C=C/C(=O)OCC(=O)NC2CCCCCC2)cc1OC	-8.81%
CN(C)c1cc2c(Nc3ccc4c(cnn4Cc4ccccc4)c3)ncnc2cn1	-17.2%
C1CC1Cc1noc(CN2CCN(CC3CC3)CC2)n1	3.76%
O=C(CN(C(=O)CCC(=O)Nc1nccs1)c1ccc(F)cc1)NCc1ccc2c(c1)OCO2	21.9%
CCc1nn(CC(=O)N2CCN(c3cc(C)ccc3C)CC2)c(=O)c2cc3occc3n12	12.8%
CCN(CC(=O)Nc1ccc(NC(C)=O)cc1)C(=O)C1CC(=O)N(Cc2ccc(C)cc2)C1 (centres undefined)	0.752%
Cc1ccccc1CN1C[C@@H]2C[C@@H](c3cn(C)nc3-c3ccccc3)N3CCC[C@@]23C1=O	2.86%
CCOC(=O)c1ccccc1NS(=O)(=O)c1c(C)nc2sccn2c1=O	3.11%
O=C(Nn1c(SCc2ccc([N+](=O)[O-])cc2)nc2ccccc2c1=O)c1ccc(F)cc1	-74.2% (active)
CCN(CC)C(=O)CSC1c2ccccc2C(=O)N1c1ccccc1 (centres undefined)	4.85%
CCN(/N=C/c1ccc(N(C)C)cc1)c1nc2ccccc2[nH]1	-6.71%
Oc1ccc(Cn2cc[nH]c2=S)cc1	7.71%
CCc1ccccc1NC(=O)CN(C)C(=O)COc1ccc(C)nc1[N+](=O)[O-]	4.86%
CCOC(=O)[C@H]1[C@H]2COc3ccc(C)cc3[C@@H]2N2C(=O)CN(Cc3ccc(F)cc3)C(=O)[C@@]12C	-7.74%
O=C(CO/N=C/c1ccc(OC(F)F)cc1)NCc1ccc(F)cc1	-73.2% (active)

SMILES	activity change, negative = inhibition
CCc1nonc1NC(=O)c1oc2ccc(Cl)cc2c1C	3.96%
C[C@H](NC(=O)c1nc[nH]c1C(=O)NCC(=O)OC(C)(C)C)C(=O)OCc1ccccc1	-7.53%
CCn1ccnc1CNC(=O)CC1C(=O)NCCN1CCCc1ccccc1 (centres undefined)	8.41%
O=C(CNC(=O)c1cc(=O)[nH]c2ccccc12)Nc1ccc(F)c(F)c1	1.67%
O=[N+]([O-])c1c(NCCO)cc(Sc2nc3ccccc3s2)c2nonc12	-94.3% (active)
CC1(c2ccc3ccccc3c2)NC(=O)N(CC(N)=O)C1=O (centres undefined)	-6.17%
Cc1ccc(Nc2nc(N)nc(CN3CCN(Cc4ccccc4)CC3)n2)cc1Cl	5.19%
O=C(COc1ccc(Cl)cc1)Nc1ccc2c(c1)OCO2	-1.65%
Cc1csc(NC(=O)CSc2nc(=O)n(CCCN(C)C)c3c2CCC3)n1	-6.64%
CC(=O)N1c2ccc(S(=O)(=O)N(C)CC(=O)N(C)Cc3ccccc3)cc2CC1C (centres undefined)	-99.1% (active)
COC(=O)c1ccc(COC(=O)c2c(C)nn(Cc3ccccc3Cl)c2Cl)o1	-21.4%
CC(C)c1ccc(NC(=S)NC2CC3C=CC2C3)cc1 (centres undefined)	-4.5%
Cc1sc2ncn(CC(=O)NCCCC(=O)N(C)Cc3ccccc3)c(=O)c2c1C	3.25%
O=C(CN1C(=O)NC2(CCCCCC2)C1=O)Nc1ccc([N+](=O)[O-])cc1	0.839%
CCN1C(=S)N[C@@H](c2cccc(C(F)(F)F)c2)C(C(=O)OC)=C1C	0.624%
Cc1cc(C#N)c(SCC(N)=O)nc1-c1ccc(F)cc1	-75.8% (active)
Oc1c(Cl)cc(Cl)c(Cl)c1Cc1c(O)c(Cl)cc(Cl)c1Cl	-103% (active)
O=C(CCN1C(=O)C2C3CCC(C3)C2C1=O)Nc1ccc(Cl)cc1Cl (centres undefined)	1.9%
OCC(O)CN(c1ccccc1)c1ccccc1 (centres undefined)	3.75%
Cn1nccc1C(=O)NC1CCCc2c1cnn2-c1ccccc1F (centres undefined)	-36.6%

Source: PubChem BioAssay AID504810 (National Center for Advancing Translational Sciences (NCATS), 2011)
